By AC50 is commonly meant the concentration at which the activity in the assay is half-maximal.

We go through 21 compounds from PubChem BioAssay (EPA / NIEHS).

The source made the active and inactive calls. Rule for the calls: active = hit-call score of the fitted dose curve at least 0.9, where 1 is the maximum; inactive = score below 0.9.

Experiment [1] is described as follows: ATG_PBREM_CIS: Attagene CIS-FACTORIAL HepG2 Assay for human Phenobarbital-responsive Enhancer Module (PBREM) (AID 2282955). The note with it: HepG2 PBREM cis-reporter, Attagene multiplexed transcription; actives raise or lower the signal. In a few lines: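 Readout: reporter mRNA, fluorescent RT-PCR fragments separated by capillary electrophoresis. System: HepG2 transiently transfected with cis-regulated reporter units. Exposure: 24 h. Analysis: bidirectional, DMSO baseline.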

The target of experiment [2] is Paired box protein Pax-6 (Homo sapiens) (UniProt P26367). Briefly: ATG_Pax6_CIS: Attagene CIS-FACTORIAL HepG2 Assay for human Paired Box 6 (PAX6) (AID 2282956). To be noted: HepG2 CIS-FACTORIAL PAX6 reporter transcription, RNA readout; actives raise or lower the signal. In a few lines:
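Fluorescent RT-PCR products separated by capillary electrophoresis report PAX6-linked promoter mRNA in HepG2 cells 24 h post-dose. Curves fitted bidirectionally, DMSO as negative control.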

A short description of experiment [3]: ATG_PXRE_CIS: Attagene CIS-FACTORIAL HepG2 Assay for human Pregnane X Receptor Element (PXRE) (AID 2282957). To be noted: HepG2 Attagene CIS-FACTORIAL PXRE reporter, mRNA; actives raise or lower the signal. In a few lines: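 Read-out: fluorescence of reporter-specific RT-PCR products resolved by capillary electrophoresis, fitted bidirectionally relative to DMSO. Human HepG2 liver cells carried transfected cis-promoter reporter units and were exposed to chemicals for 24 h.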

A short description of experiment [4]: ATG_PPRE_CIS: Attagene CIS-FACTORIAL HepG2 Assay for human Peroxisome Proliferator-activated Response Element (PPRE) (AID 2282958). The note with it: HepG2 PPRE cis-element reporter, Attagene transcription factor profiling; actives raise or lower the signal. In a few lines:
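After human HepG2 hepatoma cells were transiently transfected with cis-promoter reporter constructs, they were exposed to test chemicals for 24 hours. Reporter RNA was then reverse-transcribed, PCR-amplified, FAM-labeled, HpaI-digested and quantified by capillary electrophoresis.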

Experiment [5] in a line: ATG_RORE_CIS: Attagene CIS-FACTORIAL HepG2 Assay for human RAR-related Orphan Receptor Element (RORE) (AID 2282959). To be noted: HepG2 Attagene cis-factorial RORE reporter, mRNA; actives raise or lower the signal. The essentials: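 Measured here: transcript induction of a cis-regulated reporter in HepG2 cells transiently transfected via FuGene 6. After 24 h, RNA was processed by RT-PCR and fluorescent capillary electrophoresis; DMSO defined baseline activity.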

A short description of experiment [6]: ATG_Sox_CIS: Attagene CIS-FACTORIAL HepG2 Assay for human SRY-box transcription factor (SOX) (AID 2282960). The note with it: HepG2 Attagene cis-factorial SOX reporter, mRNA; actives raise or lower the signal. In a few lines: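 Using transiently transfected HepG2 cells, reporter transcription driven by cis elements was assessed 24 h after dosing. Signal was fluorescence of capillary-separated RT-PCR products, with DMSO defining baseline activity.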

For experiment [7], the target named is Transcription factor Sp1 (Homo sapiens) (UniProt P08047). In words: ATG_Sp1_CIS: Attagene CIS-FACTORIAL HepG2 Assay for human Specificity Protein 1 (Sp1) (AID 2282961). The note with it: HepG2 Sp1 cis-reporter transcription, actives raise or lower the signal. In a few lines: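 After transient transfection of HepG2 cells with cis-promoter reporter units and 24 h chemical treatment, reporter transcripts were quantified by RT-PCR and capillary electrophoresis fluorescence. Gain- and loss-of-signal fitted against DMSO.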

The nature of experiment [8]: ATG_SREBP_CIS: Attagene CIS-FACTORIAL HepG2 Assay for human Sterol Regulatory Element Binding (SREBP) (AID 2282962). The note with it: HepG2 Attagene cis-factorial SREBP reporter, mRNA; actives raise or lower the signal. The essentials:
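Endogenous factor activity is measured in HepG2 through multiplexed reporter units under cis-element control. Following a 24 h incubation, reporter transcripts are reverse-transcribed, PCR-amplified and sized by capillary electrophoresis; activity is fitted in both directions relative to DMSO.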

The target in experiment [9] is Signal transducer and activator of transcription 3 (Homo sapiens) (UniProt P40763). In words: ATG_STAT3_CIS: Attagene CIS-FACTORIAL HepG2 Assay for human Signal Transducer and Activator of Transcription 3 (STAT3) (AID 2282963). The note with it: HepG2, Attagene cis-factorial STAT3 reporter transcription; actives raise or lower the signal. The essentials:
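Uses human liver HepG2 transiently carrying cis-regulated reporter transcription units. Following 24 h dosing, reporter mRNA induction was detected by RT-PCR and capillary electrophoresis, analysed bidirectionally versus DMSO.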

Experiment [10] is described as follows: ATG_TA_CIS: Attagene CIS-FACTORIAL HepG2 Assay for human TA Basal Promoter (AID 2282964). To be noted: HepG2 Attagene CIS-factorial TA basal promoter reporter; actives raise or lower the signal. In a few lines:
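Read-out: fluorescent reporter-transcript fragments resolved by capillary electrophoresis after RT-PCR and HpaI digestion. Source: HepG2 cells carrying transiently transfected multi-reporter cis constructs, treated 24 h. Endpoint fitted bidirectionally relative to DMSO.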

Sequence of Paired box protein Pax-6 (Homo sapiens) (P26367 whole entry, looked up): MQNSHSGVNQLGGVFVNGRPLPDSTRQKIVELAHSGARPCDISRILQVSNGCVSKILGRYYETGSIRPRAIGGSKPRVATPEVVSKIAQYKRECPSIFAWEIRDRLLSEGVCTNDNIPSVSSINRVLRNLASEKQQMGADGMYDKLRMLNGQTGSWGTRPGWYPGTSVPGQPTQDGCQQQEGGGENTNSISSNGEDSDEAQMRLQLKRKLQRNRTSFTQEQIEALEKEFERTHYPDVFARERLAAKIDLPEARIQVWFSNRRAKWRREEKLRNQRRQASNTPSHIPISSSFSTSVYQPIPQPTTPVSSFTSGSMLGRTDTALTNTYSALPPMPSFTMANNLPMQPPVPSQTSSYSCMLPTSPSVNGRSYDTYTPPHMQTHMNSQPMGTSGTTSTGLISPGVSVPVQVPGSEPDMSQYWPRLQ
Sequence of Signal transducer and activator of transcription 3 (Homo sapiens) (P40763 whole entry, looked up): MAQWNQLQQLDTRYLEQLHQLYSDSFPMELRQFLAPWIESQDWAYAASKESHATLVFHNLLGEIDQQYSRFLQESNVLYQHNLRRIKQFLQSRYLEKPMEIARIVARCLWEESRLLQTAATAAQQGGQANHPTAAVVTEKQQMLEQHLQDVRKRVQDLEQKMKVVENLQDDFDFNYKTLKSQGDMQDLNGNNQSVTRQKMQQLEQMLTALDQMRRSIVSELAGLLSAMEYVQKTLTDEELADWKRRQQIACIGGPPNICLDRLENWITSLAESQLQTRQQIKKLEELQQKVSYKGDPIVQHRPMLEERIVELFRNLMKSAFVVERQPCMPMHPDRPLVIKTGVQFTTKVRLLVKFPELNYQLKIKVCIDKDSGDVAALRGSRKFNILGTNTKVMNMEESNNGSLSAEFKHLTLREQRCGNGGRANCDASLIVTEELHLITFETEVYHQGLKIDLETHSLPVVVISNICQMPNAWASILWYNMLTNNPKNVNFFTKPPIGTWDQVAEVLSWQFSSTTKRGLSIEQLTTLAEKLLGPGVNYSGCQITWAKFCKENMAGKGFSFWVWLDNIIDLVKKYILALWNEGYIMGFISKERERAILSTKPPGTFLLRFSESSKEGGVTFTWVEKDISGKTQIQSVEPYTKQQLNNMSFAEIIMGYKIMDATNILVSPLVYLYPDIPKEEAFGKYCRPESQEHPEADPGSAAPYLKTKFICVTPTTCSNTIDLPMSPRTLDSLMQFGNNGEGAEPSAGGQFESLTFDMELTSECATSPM
Sequence of Transcription factor Sp1 (Homo sapiens) (P08047 whole entry, looked up): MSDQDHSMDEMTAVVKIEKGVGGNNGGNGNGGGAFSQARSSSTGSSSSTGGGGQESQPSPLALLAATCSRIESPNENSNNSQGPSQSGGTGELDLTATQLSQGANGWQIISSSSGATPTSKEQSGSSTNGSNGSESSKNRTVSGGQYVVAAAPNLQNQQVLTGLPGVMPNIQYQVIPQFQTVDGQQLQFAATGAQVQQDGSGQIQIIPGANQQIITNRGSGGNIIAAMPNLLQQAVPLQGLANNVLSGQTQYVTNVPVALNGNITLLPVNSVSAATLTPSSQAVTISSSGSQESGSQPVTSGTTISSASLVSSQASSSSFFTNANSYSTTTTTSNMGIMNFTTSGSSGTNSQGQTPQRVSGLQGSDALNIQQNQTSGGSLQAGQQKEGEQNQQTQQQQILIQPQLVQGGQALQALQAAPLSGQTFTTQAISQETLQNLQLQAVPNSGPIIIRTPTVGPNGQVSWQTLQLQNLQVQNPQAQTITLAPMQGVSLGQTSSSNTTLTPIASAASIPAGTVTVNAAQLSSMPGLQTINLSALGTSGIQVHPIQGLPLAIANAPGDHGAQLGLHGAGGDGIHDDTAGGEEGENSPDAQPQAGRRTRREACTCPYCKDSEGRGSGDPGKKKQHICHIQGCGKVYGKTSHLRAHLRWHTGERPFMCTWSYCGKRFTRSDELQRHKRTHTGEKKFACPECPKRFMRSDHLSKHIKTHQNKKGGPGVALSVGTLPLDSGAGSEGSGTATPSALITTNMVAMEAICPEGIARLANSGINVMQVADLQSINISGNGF

Regarding `C[Si]1(C)O[Si](C)(C)O[Si](C)(C)O[Si](C)(C)O1`, the outcome in experiment [1], in experiment [2], in experiment [4], in experiment [5], in [6] and in experiment [7] was inactive. Besides, the compound was called inactive in [8] and in [9]. For the same compound, the half-maximal activity concentration (AC50) in experiment [3] was 26.6 µM (active).
On to `Cc1ccc2ncccc2c1`, for which the outcome in [1], in experiment [2], in experiment [3], in experiment [4], in experiment [5] and in experiment [6] was inactive. The call in [7], in experiment [8], in experiment [9] and in experiment [10] was inactive.
As for `Cc1cc(=O)[nH]c(=S)[nH]1`, the result in [1], in experiment [2], in [3], in experiment [4], in experiment [5] and in experiment [6] was inactive. Besides, the compound was called inactive in [7], in experiment [8] and in [9].
Regarding `CCOc1ccc2c(c1)C(C)=CC(C)(C)N2`, the outcome in [1], in experiment [6], in experiment [8] and in [9] was inactive. The AC50 in experiment [2] was 100 µM (active); in experiment [3], 1.91 µM (active); in experiment [4] it was 78.8 µM (active); in experiment [5] it was 100 µM (active); in [7], 78.9 µM (active); in experiment [10], 100 µM (active).
As to `CCCCCCC(=O)OCC`, the result in experiment [1], in experiment [2], in experiment [4], in experiment [5], in experiment [6] and in experiment [7] was inactive. Moreover, the call in experiment [8], in experiment [9] and in experiment [10] was inactive. The AC50 in experiment [3] is 30.1 µM (active).
`Cc1ccccc1Cl`: the result in experiment [1], in experiment [2], in experiment [3], in experiment [4], in [5] and in experiment [6] was inactive. Besides, the result in experiment [7], in experiment [8], in experiment [9] and in experiment [10] was inactive.
With `CCCCC(CC)COC(=O)CC(C(=O)OCC(CC)CCCC)S(=O)(=O)O` (stereo unspecified), the result in experiment [1], in experiment [2], in experiment [4], in [5], in [6] and in experiment [7] was inactive. For the same compound, the outcome in [9] and in [10] was inactive. The AC50 in experiment [3] is 1.1 µM (active); in [8], 14.2 µM (active).
`COCCOC[C@H](CC1(C(=O)NC2CCC(C(=O)O)CC2)CCCC1)C(=O)Oc1ccc2c(c1)CCC2` (stereo partly specified): the outcome in experiment [1], in [2], in [4], in experiment [5], in experiment [6] and in [7] was inactive. The call in experiment [8], in experiment [9] and in experiment [10] was inactive. The AC50 in [3] was 20.2 µM (active).
On to `Nc1ccccc1N`, for which the outcome in [1], in experiment [6], in experiment [8] and in experiment [9] was inactive. Moreover, the AC50 in [2] was 23 µM (active); in [3], 82.4 µM (active); in experiment [4], 15.7 µM (active); in experiment [5] it was 28.5 µM (active); in [7], 25.9 µM (active).
As to `CNC(=O)[C@H]1O[C@@H](n2cnc3c(NCc4cc(Cl)ccc4OCc4cc(C)no4)ncnc32)[C@H](O)[C@@H]1N`, the outcome in [1], in experiment [2], in [4], in [5], in experiment [6] and in experiment [7] was inactive. For the same compound, the call in experiment [8] and in [9] was inactive.
With `COc1cccc2c1C(=O)c1c(O)c3c(c(O)c1C2=O)C[C@@](O)(C(=O)CO)C[C@@H]3O[C@H]1C[C@H](N)[C@H](O)[C@H](C)O1`, the result in experiment [1], in experiment [2], in experiment [4], in experiment [5], in experiment [6] and in experiment [7] was inactive. Also, in [9], the outcome was inactive. For the same compound, the AC50 in experiment [8] is 0.909 µM (active).
In the case of `CCCCc1ccc2c(n1)[C@@H](c1ccc(OC)cc1C[C@H](C)C(=O)O)[C@H](C(=O)O)[C@H]2c1ccc2c(c1)OCO2`, the result in experiment [1], in experiment [2], in [3], in experiment [5], in experiment [6] and in experiment [7] was inactive. Further, the call in [8], in [9] and in experiment [10] was inactive.
As for `COc1ccc(C)cc1N`, the outcome in experiment [1], in [2], in experiment [4], in experiment [5], in experiment [6] and in experiment [7] was inactive. The compound was called inactive in [8], in [9] and in experiment [10].
As to `C=CCc1ccc(O)c(OC)c1`, the result in [1], in [2], in [4], in [5], in experiment [6] and in [7] was inactive. Further, the result in experiment [8] and in experiment [9] was inactive.
Regarding `CC1(C)CC(N=C=O)CC(C)(CN=C=O)C1` (stereo unspecified), the outcome in experiment [1], in experiment [2], in [5], in experiment [6], in [7] and in [8] was inactive. The result in experiment [9] and in experiment [10] was inactive. For the same compound, the AC50 in [3] is 55.6 µM (active).
`Oc1ccc2ccccc2c1N=Nc1ccccc1`: the values for the AC50 in experiment [1], in experiment [3] and in [5] were 5.39 µM (active), 7.05 µM (active) and 2 µM (active), respectively. Further, the outcome in [2], in experiment [6], in experiment [7], in experiment [8], in experiment [9] and in experiment [10] was inactive.
Take `O=C(OCCCCCOC(=O)c1ccccc1)c1ccccc1`: the outcome in [1], in [2], in experiment [4], in [5], in experiment [6] and in [7] was inactive. For the same compound, the call in experiment [8], in [9] and in experiment [10] was inactive.
Take `CC(=O)OCCOCCOCCOC(C)=O`: the result in experiment [1], in experiment [2], in [4], in [5], in experiment [6] and in experiment [7] was inactive. The call in [8], in [9] and in experiment [10] was inactive.
Turning to `C[C@]12C=CC(=O)C=C1CC[C@@H]1[C@@H]2C(=O)C[C@@]2(C)[C@H]1CC[C@]2(O)C(=O)CO`, the outcome in experiment [1], in experiment [2], in experiment [5], in experiment [6], in experiment [7] and in experiment [8] was inactive. Also, the compound was called inactive in experiment [9]. The AC50 in experiment [3] was 55.6 µM (active).
Regarding `Cc1cccc(C)c1O`, the outcome in [1], in experiment [2], in experiment [4], in [5], in experiment [6] and in experiment [7] was inactive. Further, the compound was classed as inactive in experiment [8], in [9] and in [10].
In the case of `C1CCC(SSC2CCCCC2)CC1`, the result in experiment [1], in experiment [2], in [4], in experiment [5], in experiment [6] and in experiment [9] was inactive. Also, the outcome in experiment [10] was inactive. Besides, the AC50 is 158 µM (active) in experiment [7] and 100 µM (active) in experiment [8].
